Source: the supplement of paper PMC7380943

What was measured:
[1] = test system: CLZ3 (HCA2 human fibroblast dual HR-NHEJ reporter); assay: NHEJ repair efficiency (GFP+ cells) relative to control (log10 fold); higher = more non-homologous end joining; conditions: 5 µM; doxycycline 0.5 ug/mL
[2] = test system: CLZ3 (HCA2 human fibroblast dual HR-NHEJ reporter); assay: HR repair efficiency (tdTomato+ cells) relative to control (log10 fold); higher = more homologous recombination; conditions: 5 µM; doxycycline 0.5 ug/mL
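Throughout, for HR repair efficiency (tdTomato+ cells) relative to control: compound given one day before doxycycline, which switches on I-SceI endonuclease expression to create double-strand breaks within the integrated reporter.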
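Throughout, for NHEJ repair efficiency (GFP+ cells) relative to control: compound given one day ahead of doxycycline, which switches on I-SceI endonuclease to cut the chromosomally integrated reporter and create DSBs.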

SMILES	NHEJ repair efficiency (log10) [1]	HR repair efficiency (log10) [2]
C[C@@H]1O[C@@H](O[C@H]2[C@H](Oc3cc(O)c(C(=O)CCc4ccc(O)cc4)c(O)c3)O[C@H](CO)[C@@H](O)[C@@H]2O)[C@H](O)[C@H](O)[C@H]1O	-0.0363	-0.0118
C[C@@H]1O[C@@H](Oc2c(-c3cc(O)c(O)c(O)c3)oc3cc(O)cc(O)c3c2=O)[C@H](O)[C@H](O)[C@H]1O [Myricetrin]	0.0716	-0.0586
CC12CCC(CC1=O)C2(C)C (stereo not given) [Camphor]	-0.0599	-0.0168
O=c1c(O[C@@H]2O[C@H](CO)[C@H](O)[C@H](O)[C@H]2O)c(-c2ccc(O)c(O)c2)oc2cc(O)cc(O)c12 [Hyperoside]	0.0115	-0.00424
O=C1O[C@H]2[C@@H]3OC(=O)c4cc(O)c(O)c(O)c4-c4c(O)c(O)c5oc(=O)c6c(c(O)c(O)c7oc(=O)c4c5c76)-c4c(cc(O)c(O)c4O)C(=O)OC[C@H]3OC(O)[C@@H]2OC(=O)c2cc(O)c(O)c(O)c2-c2c1cc(O)c(O)c2O (mixture of isomers) [Punicalagin]	-0.0664	-0.254
OCCc1ccc(O)c(O)c1 [Hydroxytyrosol]	0.0571	0.228
CC(C)=CCC[C@](C)(O[C@@H]1O[C@H](CO)[C@@H](O)[C@H](O)[C@H]1O)[C@H]1CC[C@]2(C)[C@@H]1[C@H](O)C[C@@H]1[C@@]3(C)CC[C@H](O)C(C)(C)[C@@H]3[C@@H](O[C@@H]3O[C@H](CO)[C@@H](O)[C@H](O)[C@H]3O)C[C@]12C [Ginsenoside Rg1]	0.099	0.0737
C[C@@H]1CC[C@]2(C(=O)O[C@@H]3O[C@H](CO)[C@@H](O)[C@H](O)[C@H]3O)CC[C@]3(C)C(=CC[C@@H]4[C@@]5(C)CC[C@H](O)[C@@](C)(CO)[C@@H]5CC[C@]43C)[C@@H]2[C@]1(C)O [Pedunculoside]	0.0473	0.237
CC1(C)O[C@H]2CC(=O)OC[C@]23[C@H]2CC[C@@]4(C)[C@H](c5ccoc5)OC(=O)[C@H]5O[C@]54[C@]2(C)C(=O)C[C@@H]13 [Limonin]	0.0392	-0.00925
CCC/C=C1\OC(=O)C2=C1CCC1C3C=C4C(=O)O/C(=C\CCC)C4(CC3)C21 (stereo not given) [Levistilide A]	-0.106	0.0314
O=Cc1ccc(O)cc1 [4-Hydroxybenzaldehyde]	0.0829	0.0974
O=C(/C=C/c1ccc(O)c(O)c1)O[C@@H]1C[C@](OC(=O)/C=C/c2ccc(O)c(O)c2)(C(=O)O)C[C@@H](O)[C@H]1O [1,3-Di-O-Caffeoylquinic Acid]	-0.263	-0.0833
COc1cc(-c2oc3cc(O)cc(O)c3c(=O)c2O[C@@H]2O[C@H](CO[C@H]3O[C@H](C)[C@@H](O)[C@H](O)[C@@H]3O)[C@@H](O)[C@H](O)[C@H]2O)ccc1O [Narcissoside; Isorhamnetin-3-O-β-D-rutinoside]	0.0544	-0.0269
CC1(C)[C@@H](O[C@H]2O[C@H](C(=O)O)[C@@H](O)[C@H](O)[C@H]2O[C@@H]2O[C@H](C(=O)O)[C@@H](O)[C@H](O)[C@H]2O)CC[C@]2(C)[C@H]3C(=O)C=C4[C@@H]5C[C@@](C)(C(=O)O)CC[C@]5(C)CC[C@@]4(C)[C@]3(C)CC[C@@H]12 [Monoammonium Glycyrrhizinate]	0.137	-0.00605
C[C@@H]1O[C@@H](OC[C@H]2O[C@@H](OCCc3ccc(O)c(O)c3)[C@H](O)[C@@H](O[C@@H]3O[C@@H](C)[C@H](O)[C@@H](O)[C@H]3O)[C@@H]2OC(=O)/C=C/c2ccc(O)c(O)c2)[C@H](O)[C@H](O)[C@H]1O [Poliumoside]	0.019	0.0718
CCOC(=O)c1cc(O)c(O)c(O)c1 [Gallic Acid Ethyl Ester]	0.018	0.00694
COc1cc2oc(=O)ccc2c(OC)c1O [Fraxinol]	0.0138	0.0872
CC[C@]12CCCN3CCc4c(n(c5ccccc45)[C@@](O)(C(=O)OC)C1)[C@@H]32 [Vincamine]	0.104	0.0346
O=C(O)c1cc(O)c2c(c1)[C@H]([C@H]1c3cc(CO)cc(O)c3C(=O)c3c(O[C@@H]4O[C@H](CO)[C@@H](O)[C@H](O)[C@H]4O)cccc31)c1cccc(O[C@@H]3O[C@H](CO)[C@@H](O)[C@H](O)[C@H]3O)c1C2=O [Sennoside C]	-0.0248	0.148
COc1ccc(-c2cc(=O)c3c(O)cc(O[C@@H]4O[C@H](CO[C@@H]5O[C@@H](C)[C@H](O)[C@@H](O)[C@H]5O)[C@@H](O)[C@H](O)[C@H]4O)cc3o2)cc1O [Diosmin]	-0.157	-0.0408
O=Cc1ccc(CO)o1 [5-Hydroxymethyl-2-furaldehyde (5-HMF)]	-0.174	-0.326
CC(=O)O[C@H]1[C@H](OCCc2ccc(O)c(O)c2)O[C@H](CO)[C@@H](OC(=O)/C=C/c2ccc(O)c(O)c2)[C@@H]1O[C@@H]1O[C@@H](C)[C@H](O)[C@@H](O)[C@H]1O [2-Acetylacteoside]	-0.00932	-0.164
CC(C)[C@@H]1[C@H]2OC(=O)[C@@H]1[C@@H]1CC[C@@H]3CN(C)[C@H]2[C@@]31C [Dendrobine]	0.165	0.272

SMILES	NHEJ repair efficiency (log10) [1]	HR repair efficiency (log10) [2]
COc1c(O)cc2oc(-c3ccccc3)cc(=O)c2c1O [Oroxylin A]	0.0844	0.0534
O=c1cc(-c2ccc(O)cc2)oc2c([C@@H]3O[C@H](CO)[C@@H](O)[C@H](O)[C@H]3O)c(O)c([C@@H]3OC[C@H](O)[C@H](O)[C@H]3O)c(O)c12 [Isoschaftoside]	-0.0804	0.0575
NC(=O)c1cccnc1 [Nicotinamide]	0.139	0.186
O=c1cc(-c2ccc(O)cc2)oc2cc(O[C@@H]3O[C@H](CO)[C@@H](O)[C@H](O)[C@H]3O[C@@H]3OC[C@](O)(CO)[C@H]3O)cc(O)c12 [Apiin]	0.142	0.321
O=c1c(O[C@@H]2O[C@H](CO)[C@@H](O)[C@H](O)[C@H]2O)c(-c2ccc(O)cc2)oc2cc(O)cc(O)c12 [Astragalin]	-0.0677	0.0112
COc1ccc2cc1Oc1ccc(cc1)C[C@H]1c3cc(c(OC)cc3CCN1C)Oc1c(OC)c(OC)cc3c1[C@H](C2)N(C)CC3 [Tetrandrine]	0.294	-0.328
COC(=O)C1=CO[C@@H](O[C@@H]2O[C@H](CO)[C@@H](O)[C@H](O)[C@H]2O)[C@@H]2[C@@H](C)[C@@H](O)C[C@H]12 [Loganin]	0.226	0.191
O=C1C[C@@H](c2ccccc2)Oc2cc(O)cc(O)c21 [Pinocembrin]	0.123	0.0891
COc1cc2ccc(=O)oc2c(O)c1O [Fraxetin]	0.113	0.272
C=CC(C)(C)c1cc(/C=C/C(=O)c2ccc(O)cc2)c(OC)cc1O [Licochalcone A]	-0.106	0.0473
CC(C)=CCC[C@](C)(O[C@@H]1O[C@H](CO)[C@@H](O)[C@H](O)[C@H]1O)[C@H]1CC[C@]2(C)[C@@H]1[C@H](O)C[C@@H]1[C@@]3(C)CC[C@H](O[C@@H]4O[C@H](CO)[C@@H](O)[C@H](O)[C@H]4O[C@@H]4O[C@H](CO)[C@@H](O)[C@H](O)[C@H]4O)C(C)(C)[C@@H]3CC[C@]12C [Ginsenoside Rd]	0.0871	0.0615
O=c1cc(-c2ccc(O)c(O)c2)oc2c([C@@H]3O[C@H](CO)[C@@H](O)[C@H](O)[C@H]3O)c(O)cc(O)c12 [Orientin]	0.0454	0.0493
C[C@H](N)C(=O)O [Alanine]	0.113	-0.14
O=C(/C=C/c1ccc(O)c2oc(-c3ccc(O)c(O)c3)cc12)O[C@H](Cc1ccc(O)c(O)c1)C(=O)O [Salvianolic Acid C]	-0.0345	-0.0113
CC1(C)CC[C@]2(C(=O)O)CC[C@]3(C)C(=CC[C@@H]4[C@@]5(C)CC[C@H](O[C@@H]6O[C@H](C(=O)O)[C@@H](O)[C@H](O[C@@H]7OC[C@@H](O)[C@H](O)[C@H]7O)[C@H]6O)C(C)(C)[C@@H]5CC[C@]43C)[C@@H]2C1 [Momordin Ic]	0.0282	-0.203
CC1(C)CC[C@]2(C(=O)O[C@@H]3O[C@H](CO[C@@H]4O[C@H](CO)[C@@H](O)[C@H](O)[C@H]4O)[C@@H](O)[C@H](O)[C@H]3O)CC[C@]3(C)C(=CC[C@@H]4[C@@]5(C)CC[C@H](O[C@@H]6OC[C@H](O)[C@H](O)[C@H]6O)[C@@](C)(CO)[C@@H]5CC[C@]43C)[C@@H]2C1 [Akebiasaponin D]	0.328	-0.29
O=C(/C=C/c1ccc(O)c(O)c1)O[C@@H]1C[C@@](OC(=O)/C=C/c2ccc(O)c(O)c2)(C(=O)O)C[C@@H](O)[C@@H]1O [Cynarin (1,5-Di-O-caffeoylquinic acid)]	0.0398	0.0943
Cc1cc(O)c2c(c1)C(=O)c1cccc(O)c1C2=O [Chrysophanol]	0.0473	0.134
C[C@@H]1O[C@@H](OC[C@H]2O[C@@H](Oc3cc(O)c4c(c3)O[C@H](c3ccc(O)cc3)CC4=O)[C@H](O)[C@@H](O)[C@@H]2O)[C@H](O)[C@H](O)[C@H]1O [Narirutin]	0.00886	-0.053
C=C1C2CCC3(C4C[C@H]5C6(CCC[C@@]5(C)CN(CC)C46)[C@H]3[C@H]2O)[C@@H]1O [Bullatine A]	-0.197	-0.165
COc1c(O)cc2c(c1O)C(=O)c1c(cc(C)c(O)c1OC)C2=O [Aurantio-obtusin]	0.137	0.0361
O=c1c(-c2ccc(O[C@@H]3O[C@H](CO)[C@@H](O)[C@H](O)[C@H]3O)cc2)coc2cc(O)cc(O)c12 [Sophoricoside]	0.185	0.0013
